Reference: PubChem BioAssay (NCATS)
Results filed as inconclusive are left out. Active and inactive are the calls of the source. The call rests on the fitted dose curve; in most records, active means well fitted cell-killing curve with a large enough effect; inconclusive means small, poorly fitted or top-dose-only effect, or effect the other way; inactive means no such curve, though single readings can be large or run the other way.

Assay: qHTS assay to identify small molecule inhibitors of chordoma cells - UCH-1 (AID 1259355); further: nearly all actives have a fitted effect of over 55% in size
Details: UCH-1 chordoma viability, CellTiter-Glo, 48 h, combination; series mostly up to 46.1 µM; activity, negative = inhibition: at the top concentration
Outline: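 Luminescent ATP read-out (CellTiter-Glo, 30min at room temperature) measured viability of UCH-1 cells exposed for 48hr to test drugs at 15 concentrations, co-dosed with a five-agent combination of auranofin, camptothecin, doxorubicin, rubitecan and topotecan.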
On the % scale 0 is the no-effect control and ±100 the full control effect.

| SMILES | activity, negative = inhibition |
| --- | --- |
| NC(=O)OCCCc1ccccc1 | -18.3% (inactive) |
| CCC1(c2cccc(O)c2)CCCCN(C)C1 (stereo unspecified) | -6.93% [at 20.6 µM] (inactive) |
| Oc1ccc2[nH]cc(CCCCN3CC=C(c4ccccc4)CC3)c2c1 | -0.776% (inactive) |
| COC(=O)C1=CCCN(C)C1 | -7.02% (inactive) |
| CCN(CC)C(C)C(=O)c1ccccc1 (stereo unspecified) | -10.8% (inactive) |
| CCOC(=O)NC(O)C(Cl)(Cl)Cl (stereo unspecified) | 1.45% (inactive) |
| CC(C)(O)C(Cl)(Cl)Cl | -23.3% (inactive) |
| COCC(=O)N(c1c(C)cccc1C)C(C)C(=O)OC (stereo unspecified) | -11.2% [at 46.1 µM, with auranofin plus four topoisomerase inhibitors] (inactive) |
| C[C@@H]1CC[C@H]2[C@@H](C)C(=O)O[C@@H]3O[C@@]4(C)CC[C@@H]1[C@]32OO4 | -9.3% (inactive) |
| C=CCN1CC[C@]23CCCC[C@H]2[C@H]1Cc1ccc(O)cc13 | 17.5% (inactive) |
| COP(=O)(OC)OC=C(Cl)Cl | -19.3% (inactive) |
| CN1CCc2cc(Cl)c(O)cc2[C@H]2c3ccccc3CC[C@@H]21 | -16.3% (inactive) |
| C#C[C@]1(O)C=C[C@H]2[C@@H]3CCC4=CC(=O)CC[C@@H]4[C@H]3CC[C@@]21CC | -0.144% (inactive) |
| CCCC[N+]1(C)[C@@H]2CC(OC(=O)[C@H](CO)c3ccccc3)C[C@H]1[C@@H]1O[C@@H]12 (stereo partly specified) | -9.56% (inactive) |
| O=C(CCCN1CCC(n2c(=O)[nH]c3ccccc32)CC1)c1ccc(F)cc1 | 6.24% [at 20.6 µM] (inactive) |
| Nc1ccc(N)cc1 | 7.81% (inactive) |
| CCCC(C)C1(CC)C(=O)N=C(S)NC1=O (stereo unspecified) | -11.3% (inactive) |
| COc1ccc(CN2CCNCC2)c(OC)c1OC | -2.32% [at 20.6 µM] (inactive) |
| N#Cc1nn(-c2c(Cl)cc(C(F)(F)F)cc2Cl)c(N)c1S(=O)C(F)(F)F (stereo unspecified) | -33.6% (inactive) |
| ClC1=C(Cl)C2(Cl)C(CBr)CC1(Cl)C2(Cl)Cl (stereo unspecified) | -14.8% [at 46.1 µM, with auranofin plus four topoisomerase inhibitors] (inactive) |
| OC(c1ccccc1)(c1ccccc1)C1CCNCC1 | 1.45% [at 20.6 µM] (inactive) |
